In all, about 63,000 compounds went through this assay and about 1,100 (1.7%) were called active. Rule as the data show it: active = cytotoxicity above about 50%; inactive = the rest. Only a selection was taken, and actives are over-represented in it overall. Results with a measured potency or affinity are listed apart.
assay: cytotoxicity in HPDE-C7 cells, cell-based, fluorescence, HTS (AID 430); conditions: HPDE-C7 pancreatic duct cells viability, at 10 µM, hits give high values;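 also: cells exposed to compound for 48 hours before viability readout; 0% = vehicle and 100% = reference cytotoxic drug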

| SMILES | cytotoxicity |
| --- | --- |
| NC(=O)C1(N2CCCCC2)CCN(Cc2ccccc2)CC1 | -8.8% (inactive) |
| CCn1nc(-c2ccccc2)nc2c(=O)n(C)c(=O)nc1-2 | 119% (active) |
| Cc1cccc(OC(=O)N2CCOCC2)c1 | -0.2% (inactive) |
| C=CCn1c(O)c(C(C)=NCc2cccnc2)c(=O)[nH]c1=O | 8.9% (inactive) |
| O=c1c2ccccc2nc(-c2cccs2)n1-c1cnccn1 | 2.1% (inactive) |
| CSc1ccc(CNC2CN3CCC2CC3)cc1 (configuration not stated) | -5.8% (inactive) |
| CCCCc1ccc2[nH]cc(CCN)c2c1 | 62.3% (active) |
| O=C(C(Cc1ccccc1)NS(=O)(=O)c1cccc2nsnc12)N1CCC2(CC1)OCCO2 (configuration not stated) | -4.1% (inactive) |
| CCCCc1nc(N2CCNCC2)c(C#N)c2c1CSC(C)(C)C2 | 52.3% (active) |
| O=c1c(C=NCCN2CCNCC2)c(O)n(C2CCCCC2)c(=O)n1C1CCCCC1 | 62.8% (active) |
| COc1cccc(OC)c1C1=NCC(=O)Nc2c1oc1ccc(Br)cc21 | 72.5% (active) |
| O=C(c1ccc(CS(=O)(=O)c2ccccc2)o1)N1CCC2(CC1)OCCO2 | -2.7% (inactive) |
| CCc1nc2ccccc2c(=O)n1-c1cccc(OC)c1 | 18.7% (inactive) |
| COc1ccc(C2NCc3ccc4c(c3-n3cccc32)OCO4)cc1OC (configuration not stated) | -0.1% (inactive) |
| c1cc2n(c1)-c1c(ccc3c1OCO3)CNC2c1ccc2c(c1)OCO2 (configuration not stated) | 29.3% (inactive) |
| CCc1nc(N2CCNCC2)c(C#N)c2c1CSC(C)(C)C2 | 37.6% (inactive) |
| Cc1cc(NC(=O)COC(=O)c2c(C)nn(Cc3ccccc3Cl)c2Cl)no1 | 3.7% (inactive) |
| O=c1[nH]c(=O)n(C2CCCCCC2)c(O)c1C=NCCCN1CCOCC1 | 2.2% (inactive) |
| COc1cc(OC)c(OC)cc1CNC(C)C(O)c1ccccc1 (configuration not stated) | 2.2% (inactive) |
| COC(=O)c1cc2c(s1)=NC=NP=2(N1CCOCC1)N1CCOCC1 | -14.1% (inactive) |
| CCn1nc(-c2cccs2)nc2c(=O)n(C)c(=O)nc1-2 | 114% (active) |

| SMILES | cytotoxicity |
| --- | --- |
| COc1ccc2[nH]cc(CCN(C)C)c2c1 | -6% (inactive) |
| O=c1[nH]c(=O)n(Cc2ccccc2)c(O)c1C=NCCN1CCNCC1 | -11.2% (inactive) |
| C[C@@]1(CO)[C@H](O)CC[C@@]2(C)[C@H]1CC[C@H]1C[C@@H]3C[C@@]12CC[C@]3(O)CO | 82.5% (active) |
| O=C(c1cc(-c2cccnc2)nc2ccc(Cl)cc12)N1CCC2(CC1)OCCO2 | 4.7% (inactive) |
| O=c1[nH]c(=O)n(CCC2=CCCCC2)c(O)c1C=NCCCn1ccnc1 | -30.8% (inactive) |
| Cc1nc2c(c(C)nn2-c2ccccc2)c(C)c1CCC(=O)N1CCC2(CC1)OCCO2 | -12.1% (inactive) |
| CC(=NCc1cccnc1)c1c(O)n(Cc2ccccc2)c(=O)[nH]c1=O | -13.3% (inactive) |
| NCCc1c[nH]c2ccc(F)cc12 | -7.7% (inactive) |
| O=C(CN1C(=O)CN=C(c2ccccc2Cl)c2cc(Cl)ccc21)NCc1ccco1 | 2.5% (inactive) |
| O=C(Cn1ncc2ccccc21)N1CCC2(CC1)OCCO2 | -19.4% (inactive) |
| CC(=O)C1=C(C)OC(N)=C(C(=O)OC(C)C)C12C(=O)Nc1ccccc12 (configuration not stated) | -8.9% (inactive) |
| CCC(=Nc1ccccc1NC(C)=O)c1c(O)n(C)c(=O)n(C)c1=O | 41.8% (inactive) |
| O=C(Cc1ccccc1)OCCN1CCCCC1 | 0.7% (inactive) |
| Fc1ccc2c(c1)nnn2C1CCN(Cc2nnnn2C2CCCCC2)CC1 | -8% (inactive) |
| O=C(COc1ccccc1)N1CCN(C/C=C/c2ccccc2)CC1 | 1.6% (inactive) |
| O=C(O)C(O)(c1ccccc1)C1CCCC1 (configuration not stated) | 13.6% (inactive) |
| O=C1CN=C(c2ccccc2)c2oc3ccc(Br)cc3c2N1 | -10.4% (inactive) |
| CN(C)CP(=O)(Nc1ccccc1)N(C)C (configuration not stated) | -14.4% (inactive) |
| COc1ccc(C(=O)C(C)(C)NO)cc1 | -9.5% (inactive) |
| COc1ccc(C2NCc3ccc4c(c3-n3cccc32)OCO4)cc1O (configuration not stated) | 63.9% (active) |
| CCCCOc1ccc(CN2CCN(CCO)CC2)cc1 | 23.7% (inactive) |

— PubChem BioAssay AID430 (Sanford-Burnham Center for Chemical Genomics, 2006)
